# Measurements reported in ChEMBL document CHEMBL2218924, “A broad activity screen in support of a chemogenomic map for kinase signalling research and drug discovery” (Biochem J, 2013).
# Key:
# [1] = biological target: T1, Phosphorylase b kinase gamma catalytic chain, liver/testis isoform (Homo sapiens) (UniProt P15735); details: at 1 µM
# T1 sequence (whole entry): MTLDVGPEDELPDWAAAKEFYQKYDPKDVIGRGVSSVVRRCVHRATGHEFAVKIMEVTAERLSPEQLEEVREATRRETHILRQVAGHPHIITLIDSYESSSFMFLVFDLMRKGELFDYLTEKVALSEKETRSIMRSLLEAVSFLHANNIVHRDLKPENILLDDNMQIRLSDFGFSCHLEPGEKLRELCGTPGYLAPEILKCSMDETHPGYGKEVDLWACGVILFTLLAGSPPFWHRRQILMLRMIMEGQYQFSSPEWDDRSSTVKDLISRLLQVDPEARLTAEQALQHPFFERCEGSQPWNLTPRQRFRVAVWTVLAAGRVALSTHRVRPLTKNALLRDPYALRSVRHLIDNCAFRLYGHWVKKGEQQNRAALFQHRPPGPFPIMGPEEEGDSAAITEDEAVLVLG
# [2] = biological target: T1, Phosphorylase b kinase gamma catalytic chain, liver/testis isoform (Homo sapiens); details: at 10 µM
# [3] = biological target: Serine/threonine-protein kinase pim-2 (Homo sapiens) (UniProt Q9P1W9); details: at 1 µM
# Chain of Serine/threonine-protein kinase pim-2 (Homo sapiens) (Q9P1W9 whole entry, looked up): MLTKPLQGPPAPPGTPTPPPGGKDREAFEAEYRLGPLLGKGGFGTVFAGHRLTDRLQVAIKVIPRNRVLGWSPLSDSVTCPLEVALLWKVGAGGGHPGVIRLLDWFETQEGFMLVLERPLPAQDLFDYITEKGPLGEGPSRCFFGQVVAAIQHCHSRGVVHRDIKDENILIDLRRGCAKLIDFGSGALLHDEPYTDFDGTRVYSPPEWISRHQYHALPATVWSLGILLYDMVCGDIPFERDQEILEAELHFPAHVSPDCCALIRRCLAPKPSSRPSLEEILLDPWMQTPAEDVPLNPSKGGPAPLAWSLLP
# [4] = biological target: Serine/threonine-protein kinase pim-2 (Homo sapiens) (UniProt Q9P1W9); details: at 10 µM
# [5] = biological target: Serine/threonine-protein kinase pim-3 (Homo sapiens) (UniProt Q86V86); details: at 1 µM
# [6] = biological target: Serine/threonine-protein kinase pim-3 (Homo sapiens) (UniProt Q86V86); details: at 10 µM
# [7] = biological target: Serine/threonine-protein kinase PLK1 (Homo sapiens) (UniProt P53350); details: at 1 µM
# Chain of Serine/threonine-protein kinase PLK1 (Homo sapiens) (P53350 whole entry): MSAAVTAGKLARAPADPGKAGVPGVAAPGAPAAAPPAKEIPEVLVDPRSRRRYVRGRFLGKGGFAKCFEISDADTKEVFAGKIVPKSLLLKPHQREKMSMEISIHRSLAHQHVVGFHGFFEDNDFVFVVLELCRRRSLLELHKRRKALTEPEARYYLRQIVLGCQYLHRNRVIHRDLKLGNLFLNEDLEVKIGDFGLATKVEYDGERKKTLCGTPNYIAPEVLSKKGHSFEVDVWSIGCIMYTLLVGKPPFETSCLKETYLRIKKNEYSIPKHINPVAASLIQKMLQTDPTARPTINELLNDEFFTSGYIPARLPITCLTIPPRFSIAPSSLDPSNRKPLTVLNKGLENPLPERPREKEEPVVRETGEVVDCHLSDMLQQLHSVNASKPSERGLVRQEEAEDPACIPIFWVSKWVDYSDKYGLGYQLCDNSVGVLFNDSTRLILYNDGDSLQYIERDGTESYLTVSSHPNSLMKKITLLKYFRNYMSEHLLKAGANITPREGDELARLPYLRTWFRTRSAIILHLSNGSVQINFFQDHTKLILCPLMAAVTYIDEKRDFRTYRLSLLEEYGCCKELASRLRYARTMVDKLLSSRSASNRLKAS
# [8] = biological target: Serine/threonine-protein kinase PLK1 (Homo sapiens) (UniProt P53350); details: at 10 µM
# [9] = biological target: Serine/threonine-protein kinase PLK3 (Homo sapiens) (UniProt Q9H4B4); details: at 1 µM
# [10] = biological target: Serine/threonine-protein kinase PLK3 (Homo sapiens) (UniProt Q9H4B4); details: at 10 µM
# [11] = biological target: T2, cAMP-dependent protein kinase catalytic subunit PRKX (Homo sapiens) (UniProt P51817); details: at 1 µM
# T2 sequence (whole entry): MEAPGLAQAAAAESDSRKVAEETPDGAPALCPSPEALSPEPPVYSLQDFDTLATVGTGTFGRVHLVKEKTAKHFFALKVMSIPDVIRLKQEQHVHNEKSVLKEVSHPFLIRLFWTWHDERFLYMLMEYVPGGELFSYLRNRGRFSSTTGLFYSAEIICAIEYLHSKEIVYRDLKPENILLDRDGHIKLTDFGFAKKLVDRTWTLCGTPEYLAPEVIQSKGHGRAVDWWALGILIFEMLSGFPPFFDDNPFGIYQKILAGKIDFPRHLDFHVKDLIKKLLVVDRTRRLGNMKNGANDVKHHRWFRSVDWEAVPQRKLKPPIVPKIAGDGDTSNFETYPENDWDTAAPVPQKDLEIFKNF
# [12] = biological target: T2, cAMP-dependent protein kinase catalytic subunit PRKX (Homo sapiens); details: at 10 µM
# [13] = biological target: Protein-tyrosine kinase 2-beta (Homo sapiens) (UniProt Q14289); details: at 1 µM
# Chain of Protein-tyrosine kinase 2-beta (Homo sapiens) (Q14289 whole entry, looked up): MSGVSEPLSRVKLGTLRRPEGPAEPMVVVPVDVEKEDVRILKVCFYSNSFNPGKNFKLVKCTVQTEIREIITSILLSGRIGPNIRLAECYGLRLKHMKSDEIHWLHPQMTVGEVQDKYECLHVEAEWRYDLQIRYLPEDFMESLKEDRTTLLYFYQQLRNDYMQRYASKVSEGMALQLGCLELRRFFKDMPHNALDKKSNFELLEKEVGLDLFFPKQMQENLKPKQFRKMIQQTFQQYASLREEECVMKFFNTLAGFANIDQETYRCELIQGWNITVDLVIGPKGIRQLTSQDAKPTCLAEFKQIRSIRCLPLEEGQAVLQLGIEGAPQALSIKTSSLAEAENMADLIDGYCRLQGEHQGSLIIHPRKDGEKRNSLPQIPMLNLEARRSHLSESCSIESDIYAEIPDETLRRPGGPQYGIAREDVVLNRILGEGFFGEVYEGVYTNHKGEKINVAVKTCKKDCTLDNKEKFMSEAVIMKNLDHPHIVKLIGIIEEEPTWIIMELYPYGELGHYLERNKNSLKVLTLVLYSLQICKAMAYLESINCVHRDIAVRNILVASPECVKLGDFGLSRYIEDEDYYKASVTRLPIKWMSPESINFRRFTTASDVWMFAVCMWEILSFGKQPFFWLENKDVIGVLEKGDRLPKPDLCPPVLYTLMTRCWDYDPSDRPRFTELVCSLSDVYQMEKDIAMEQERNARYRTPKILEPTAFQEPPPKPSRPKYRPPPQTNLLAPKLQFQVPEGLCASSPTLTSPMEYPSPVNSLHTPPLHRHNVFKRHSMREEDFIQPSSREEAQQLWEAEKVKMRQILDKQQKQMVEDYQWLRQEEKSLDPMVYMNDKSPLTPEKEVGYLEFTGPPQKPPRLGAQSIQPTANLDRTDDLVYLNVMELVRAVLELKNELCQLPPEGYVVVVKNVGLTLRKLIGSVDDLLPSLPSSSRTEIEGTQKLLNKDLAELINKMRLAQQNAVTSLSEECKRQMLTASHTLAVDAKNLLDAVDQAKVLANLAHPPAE
# [14] = biological target: Protein-tyrosine kinase 2-beta (Homo sapiens) (UniProt Q14289); details: at 10 µM
# [15] = biological target: Receptor-interacting serine/threonine-protein kinase 2 (Homo sapiens) (UniProt O43353); details: at 1 µM
# Chain of Receptor-interacting serine/threonine-protein kinase 2 (Homo sapiens) (O43353 whole entry): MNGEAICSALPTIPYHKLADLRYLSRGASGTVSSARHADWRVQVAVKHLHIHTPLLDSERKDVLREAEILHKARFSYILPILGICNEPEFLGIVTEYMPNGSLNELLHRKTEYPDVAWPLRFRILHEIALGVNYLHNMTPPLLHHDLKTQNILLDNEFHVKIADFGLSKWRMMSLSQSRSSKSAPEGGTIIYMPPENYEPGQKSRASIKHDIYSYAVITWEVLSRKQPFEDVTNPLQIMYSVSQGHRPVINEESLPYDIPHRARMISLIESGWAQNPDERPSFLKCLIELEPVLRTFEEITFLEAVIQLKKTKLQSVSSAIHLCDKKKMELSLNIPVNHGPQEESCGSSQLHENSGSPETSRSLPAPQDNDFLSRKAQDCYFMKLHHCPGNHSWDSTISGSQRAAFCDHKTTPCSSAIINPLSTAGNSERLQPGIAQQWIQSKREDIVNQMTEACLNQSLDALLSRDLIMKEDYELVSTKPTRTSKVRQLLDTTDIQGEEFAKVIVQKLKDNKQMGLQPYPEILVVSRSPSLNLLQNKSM
# [16] = biological target: Receptor-interacting serine/threonine-protein kinase 2 (Homo sapiens) (UniProt O43353); details: at 10 µM
# [17] = biological target: Rho-associated protein kinase 1 (Homo sapiens) (UniProt Q13464); details: at 1 µM
# Chain of Rho-associated protein kinase 1 (Homo sapiens) (Q13464 2-1354 limits assumed): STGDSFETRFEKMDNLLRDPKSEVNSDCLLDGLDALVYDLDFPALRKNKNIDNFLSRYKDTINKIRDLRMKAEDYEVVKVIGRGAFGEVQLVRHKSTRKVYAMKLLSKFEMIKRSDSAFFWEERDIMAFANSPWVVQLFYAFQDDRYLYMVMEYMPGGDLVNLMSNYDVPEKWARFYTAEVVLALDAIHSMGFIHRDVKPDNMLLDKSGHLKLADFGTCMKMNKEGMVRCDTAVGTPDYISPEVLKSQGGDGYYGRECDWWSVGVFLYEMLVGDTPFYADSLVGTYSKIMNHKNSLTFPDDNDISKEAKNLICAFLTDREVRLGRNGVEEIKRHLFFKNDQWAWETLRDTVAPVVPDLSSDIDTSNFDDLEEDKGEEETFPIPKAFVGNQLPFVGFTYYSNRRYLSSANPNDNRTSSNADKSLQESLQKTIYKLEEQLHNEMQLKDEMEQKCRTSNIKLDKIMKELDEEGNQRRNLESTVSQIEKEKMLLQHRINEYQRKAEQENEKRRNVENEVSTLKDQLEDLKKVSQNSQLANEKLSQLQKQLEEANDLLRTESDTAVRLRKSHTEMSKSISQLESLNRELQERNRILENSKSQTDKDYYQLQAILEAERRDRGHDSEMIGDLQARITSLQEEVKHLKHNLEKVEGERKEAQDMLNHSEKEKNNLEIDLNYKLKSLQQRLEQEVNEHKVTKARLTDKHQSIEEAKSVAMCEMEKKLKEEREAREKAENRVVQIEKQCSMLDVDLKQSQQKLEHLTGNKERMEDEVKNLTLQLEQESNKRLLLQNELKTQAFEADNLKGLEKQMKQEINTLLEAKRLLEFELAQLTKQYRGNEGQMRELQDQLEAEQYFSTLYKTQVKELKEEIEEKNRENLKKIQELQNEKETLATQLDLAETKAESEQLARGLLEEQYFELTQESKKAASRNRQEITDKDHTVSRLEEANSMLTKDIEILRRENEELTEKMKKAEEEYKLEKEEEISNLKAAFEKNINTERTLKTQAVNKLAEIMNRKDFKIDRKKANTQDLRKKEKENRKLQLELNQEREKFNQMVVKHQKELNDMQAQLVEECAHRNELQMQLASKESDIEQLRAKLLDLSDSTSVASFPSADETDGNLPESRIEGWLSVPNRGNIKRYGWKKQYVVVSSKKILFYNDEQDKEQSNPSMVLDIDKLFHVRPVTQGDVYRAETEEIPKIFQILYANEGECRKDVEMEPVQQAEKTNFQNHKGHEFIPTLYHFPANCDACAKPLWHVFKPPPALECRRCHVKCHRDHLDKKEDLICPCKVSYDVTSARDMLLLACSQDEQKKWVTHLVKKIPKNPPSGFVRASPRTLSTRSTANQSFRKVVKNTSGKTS
# [18] = biological target: Rho-associated protein kinase 1 (Homo sapiens) (UniProt Q13464); details: at 10 µM
# [19] = biological target: Serine/threonine-protein kinase pim-1 (Homo sapiens) (UniProt P11309); details: at 1 µM
# Chain of Serine/threonine-protein kinase pim-1 (Homo sapiens) (P11309 whole entry, looked up): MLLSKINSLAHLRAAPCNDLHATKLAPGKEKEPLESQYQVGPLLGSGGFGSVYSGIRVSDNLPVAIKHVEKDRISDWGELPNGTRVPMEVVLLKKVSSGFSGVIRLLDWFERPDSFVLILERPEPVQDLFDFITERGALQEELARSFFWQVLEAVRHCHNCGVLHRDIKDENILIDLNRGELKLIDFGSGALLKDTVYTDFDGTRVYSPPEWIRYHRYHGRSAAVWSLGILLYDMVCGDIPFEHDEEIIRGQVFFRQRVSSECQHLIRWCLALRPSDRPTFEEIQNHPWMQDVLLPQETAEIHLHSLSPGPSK
# [20] = biological target: Serine/threonine-protein kinase pim-1 (Homo sapiens) (UniProt P11309); details: at 10 µM
Structure (SMILES),residual activity [1] [%],residual activity [2] [%],residual activity [3] [%],residual activity [4] [%],residual activity [5] [%],residual activity [6] [%],residual activity [7] [%],residual activity [8] [%],residual activity [9],residual activity [10] [%],residual activity [11] [%],residual activity [12] [%],residual activity [13] [%],residual activity [14] [%],residual activity [15] [%],residual activity [16] [%],residual activity [17] [%],residual activity [18] [%],residual activity [19] [%],residual activity [20] [%]
CN(C)CCCn1cc(C2=C(c3c[nH]c4ccccc34)C(=O)NC2=O)c2ccccc21,88,63,15,4,22,5,114,84,101% (inactive),104,103,38,115,42,90,77,83,89,–,–
Cn1cc(/C=C2\C(=O)Nc3ccc(S(N)(=O)=O)cc32)c2ccccc21,24,9,109,97,102,–,109,93,100% (inactive),99,88,59,22,5,52,51,92,87,76,111
N#Cc1cnc2cnc(NCc3cccnc3)cc2c1Nc1ccc(F)c(Cl)c1,3,2,84,63,97,94,–,–,–,96,95,87,66,45,100,96,37,19,27,18
c1ccc(-c2n[nH]cc2-c2ccnc3ccccc23)nc1,95,102,–,–,99,100,80,72,99% (inactive),94,96,94,109,96,29,16,–,127,96,85
CCN(CC)C(=O)c1ccc(Nc2nc(OCC3CCCCC3)c3nc[nH]c3n2)cc1,–,–,143,–,–,–,78,66,101% (inactive),–,101,23,22,0,74,41,–,23,77,56
Nc1n[nH]c2nnc(-c3c(-c4ccccc4)nn4ccccc34)cc12,104,98,123,74,88,83,78,92,97% (inactive),99,92,74,95,72,88,78,106,105,98,85
C[C@@H](N)[C@H]1CC[C@H](C(=O)Nc2ccncc2)CC1,101,93,118,121,98,99,107,105,108% (inactive),96,72,24,–,–,96,–,77,31,126,115
CC(C)n1cnc2c(NCc3ccccc3)nc(NCCCO)nc21,96,75,134,87,93,96,89,52,98% (inactive),95,130,88,102,83,69,51,109,100,107,75
N#C/C(=C(\N)Sc1ccc(N)cc1)c1ccccc1C(F)(F)F,–,108,130,133,87,84,85,90,101% (inactive),90,95,109,100,97,93,98,110,103,79,83
c1ccc2c(-c3ccncc3)c[nH]c2c1,103,86,97,–,91,86,86,65,91% (inactive),94,48,16,–,93,87,59,–,78,97,49
COc1cc2ncnc(Nc3ccc(NC(=O)c4ccccc4)cc3)c2cc1OC,101,–,85,–,107,99,105,–,102% (inactive),97,–,91,134,75,110,77,–,–,88,96
Cc1cncc2cccc(S(=O)(=O)N3CCCN(C(=O)CN)C[C@H]3C)c12,82,49,–,–,92,86,90,59,98% (inactive),92,57,13,122,55,95,76,34,14,100,84
CC(=O)c1ccc(N2CCOCC2)cc1O,–,–,91,129,96,91,91,68,90% (inactive),92,106,95,–,103,95,81,–,–,82,87
O=[N+]([O-])c1ccc(-c2nc(-c3ccc(F)cc3)c(-c3ccncc3)[nH]2)cc1,98,91,127,139,86,95,88,80,–,108,132,26,114,105,19,25,122,118,99,85
O=C1Nc2ccccc2/C1=C1/Nc2ccccc2/C1=N\OCCC(O)CO (stereo unspecified),21,5,98,44,75,64,72,75,–,–,66,41,7,2,58,50,114,98,58,11
